High-throughput results as filed in PubChem.
In the library only some 3.8% were active in any assay of this set; here they are far more common.
NALP3 yeast inh = NALP3 inflammasome inhibitors in reconstituted yeast, primary screen, luminescence, uHTS. inhibition, % at 10 µM. 0.39% of 330,000 active. Yeast reconstituted NLRP3/ASC/caspase-1, beta-gal luminescence, 24 h. AID 2825, 2010;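 active = inhibition of 50% or more; inactive = inhibition below 50%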
CR mimetic SO = reduction of superoxide in aged yeast, primary screen, HTS; 0.18% of 330,000 active; AID 2690, 2010; S. cerevisiae aged cells, superoxide DHE fluorescence; hits give low values; superoxide response (% of plate mean), % at 10 µM;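 active = superoxide response under a set limit, about three screen SD below normal, cut at about 65% in these data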;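 note: yeast aged for seven days with compound at 30 °C before DHE staining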
TIM10 inh = growth inhibitors of isogenic TIM10 control yeast, primary screen, counter-screen for tim10-1 yeast inhibitor project, luminescence, uHTS. inhibition, % at 10 µM. S. cerevisiae TIM10 strain growth, BacTiter-Glo luminescence, 24 h. 1.4% of 330,000 active;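 active = inhibition of 40% or more at the single tested concentration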;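 note: wild-type TIM10 isogenic control strain grown at permissive 25 °C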
tim10-1 inh = growth inhibitors of tim10-1 mutant yeast, primary screen, luminescence, uHTS | S. cerevisiae tim10-1 ts strain growth, BacTiter-Glo, 24 h | inhibition, % at 20 µM | 2.2% of 330,000 active;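 active = inhibition of at least 40%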;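 note: mutant grown at 25 °C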
tim23-1 inh = growth inhibitors of tim23-1 mutant yeast, primary screen, luminescence, uHTS | 1.3% of 330,000 active | inhibition, % at 20 µM | S. cerevisiae tim23-1 growth, BacTiter-Glo luminescence, 24 h | AID 463212, 2010;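 active = growth inhibition of the mutant yeast at or above 50%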;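 note: temperature-sensitive mutant grown at 25 °C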
tim10-1 confirm = growth inhibitors of tim10-1 mutant yeast, confirmation, single concentration, luminescence, S. cerevisiae; shares compounds with tim10-1 inh; S. cerevisiae tim10-1 ts strain growth, BacTiter-Glo, 24 h; inhibition, % at 20 µM; 56% of 7,400 active; AID 463213, 2010;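 active = inhibition of yeast growth at or above a set limit in either of two repeat tests at 20 µM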;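 note: tim10-1 mutant grown at permissive 25 °C to find synthetic lethal compounds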
TIM10 conf = growth inhibitors of wild-type TIM10 yeast, confirmation, counter-screen for tim10-1 synthetic lethality project, single concentration, luminescence, S. cerevisiae; 63% of 4,600 active; S. cerevisiae tim10 strain growth, BacTiter-Glo luminescence, 24 h; AID 463215, 2010; shares compounds with TIM10 inh; inhibition, % at 10 µM;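 active = inhibition of yeast growth at or above a set limit in either of two replicates at 10 µM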; note: this counterscreen used the strain with wild-type TIM10
tim23-1 conf = tim23-1 mutant yeast growth inhibitors, confirmation, luminescence, single concentration | AID 463218, 2010 | S. cerevisiae tim23-1 growth, BacTiter-Glo luminescence, 24 h | inhibition, % at 20 µM | 83% of 4,400 active | shares compounds with tim23-1 inh;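 active = inhibition above about 39% in either of two replicate wells at 20 µM, limit read from the data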;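 note: temperature-sensitive tim23-1 mutant grown at 25 °C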
Each line names hits and unclear results; the compound was inactive in the other large screens (follow-up assays come after a bar, where shown).

Cc1cc(NC(=S)Nc2ccc(C)c(Cl)c2)n[nH]1	tim10-1 inh 46, tim23-1 inh 51 | tim10-1 confirm inactive | tim23-1 conf 39
COc1ccc(C(=O)O/N=C(\N)Cc2ccc(Cl)c(Cl)c2)cc1OC	TIM10 inh 88, tim10-1 inh 58, tim23-1 inh 70 | tim10-1 confirm 34 | TIM10 conf inactive | tim23-1 conf inactive
COc1ccc(N2CCC(CNC(=S)Nc3cccc(OC)c3)C2)cc1 (configuration not stated)	none
C/C(=N\Nc1nc(C)cc(-c2ccccc2)n1)c1ccc(C)o1	TIM10 inh 45, tim10-1 inh 49, tim23-1 inh 52 | tim10-1 confirm 32 | TIM10 conf inactive | tim23-1 conf 49
Cc1oc2c(c1C(=O)NCc1cccnc1)C(=O)c1ccccc1C2=O	TIM10 inh 94.4, tim10-1 inh 83.2, tim23-1 inh 82.8 | tim10-1 confirm 82.2 | TIM10 conf 94.6 | tim23-1 conf 71.5
Cc1noc(-c2ccc(Cl)cc2)c1C(=O)O/N=C(\N)c1ccc(C(C)(C)C)cc1	TIM10 inh 75.7, tim10-1 inh 44.6, tim23-1 inh 71.3 | tim10-1 confirm inactive | TIM10 conf 84.5 | tim23-1 conf 58.0
COc1cc(-n2c(C)nc3cccnc32)c(Cl)cc1C(=O)O	none
CNC(=O)NC(=O)C(C)Oc1ccccc1F (configuration not stated)	none
O=C(CSC1=NS(=O)(=O)c2ccccc2N1)Nc1ccccc1F	none
CCCCN(CCCC)C(=O)c1sc2nc(N3CCOCC3)c3c(c2c1N)CCCC3	none
Cc1[nH]c2c(C)cccc2c1CCNC(=O)c1ccc2c(c1[N+](=O)[O-])C(=O)c1ccccc1C2=O	none
Cc1ccccc1C(=O)O/N=C(\N)Cc1cccs1	TIM10 inh 90, tim10-1 inh 67, tim23-1 inh 77 | tim10-1 confirm 70 | TIM10 conf 69 | tim23-1 conf 80
CCC(C)NC(=O)CSc1ccc(S(=O)(=O)N2CCN(Cc3ccccc3)CC2)cn1 (configuration not stated)	none
CCc1c(O)nc(SCc2ccccc2)n(C(C)CC)c1=O (configuration not stated)	tim10-1 inh 41, tim23-1 inh 52 | tim10-1 confirm 45 | tim23-1 conf 48
CN1CCN(C2=C(Cl)C(=O)N(C3CCCCC3)C2=O)CC1	none
CC1=CC(=O)C=C(C)C1=NOc1ccccc1[N+](=O)[O-]	TIM10 inh 72, tim10-1 inh 78, tim23-1 inh 66 | tim10-1 confirm 76 | TIM10 conf inactive | tim23-1 conf 83
COc1ccccc1C/C(N)=N/OC(=O)c1cccc([N+](=O)[O-])c1	TIM10 inh 81, tim10-1 inh 52, tim23-1 inh 70 | tim10-1 confirm 41 | TIM10 conf 86 | tim23-1 conf 67
COc1ccccc1C/C(N)=N/OC(=O)c1cccs1	TIM10 inh 59, tim10-1 inh 64, tim23-1 inh 77 | tim10-1 confirm 53 | TIM10 conf 61 | tim23-1 conf 64
CCOc1ccccc1NC(=O)c1nc(S(=O)(=O)Cc2cccc(C)c2)ncc1Cl	TIM10 inh 41, tim10-1 inh 44, tim23-1 inh 81 | tim10-1 confirm 44 | TIM10 conf 71 | tim23-1 conf 83
O=C(N/N=C/c1ccc(Cl)cc1Cl)c1ccncc1	none
Oc1c(C(c2cccs2)N2CCN(c3ccccc3)CC2)ccc2cccnc12 (configuration not stated)	tim10-1 inh 56, tim23-1 inh 59 | tim10-1 confirm 40 | tim23-1 conf 78
N#Cc1c(Nc2ccccc2)sc(C(=O)c2ccccc2)c1N	none
O=C(O)c1ccc(NC(=O)c2cn(-c3ccccc3)nc2-c2cccc(Cl)c2)cc1	none
O=c1c2c([N+](=O)[O-])cc([N+](=O)[O-])cc2nc2ccccn12	tim10-1 inh 41.7, tim23-1 inh 85.5 | tim10-1 confirm 67.8 | tim23-1 conf 87.2
C=CCN(C(=O)COc1ccccc1)c1nnc(-c2ccncc2)s1	none
CC1CCCC(NC(=O)CCNC(=O)c2ccccc2Cl)C1C (configuration not stated)	none
O=Cc1cc(N=Nc2cccc(C(=O)O)c2)ccc1O	none
COc1cccc(/C=C/C(=O)c2cccc([N+](=O)[O-])c2)c1OC	tim10-1 inh 43, tim23-1 inh 61 | tim10-1 confirm 44 | tim23-1 conf 56
COc1cccc(CNC(=O)CN2C(=O)CC(c3ccccc3)=Nc3ccccc32)c1	none
N/C(=N\OC(=O)CCC1CCCC1)c1ccc(Br)cc1	TIM10 inh 83, tim10-1 inh 68, tim23-1 inh 66 | tim10-1 confirm 50 | TIM10 conf 72 | tim23-1 conf 61
Cc1occc1-c1nnc(-c2cc([N+](=O)[O-])cc([N+](=O)[O-])c2)o1	TIM10 inh 56, tim10-1 inh 73, tim23-1 inh 83 | tim10-1 confirm 69 | TIM10 conf 52 | tim23-1 conf 69
C/C(=N\N=C1\NC(=O)C(CC(=O)Nc2ccc(Cl)cc2)S1)c1ccco1 (configuration not stated)	none
O=C(N/N=C/c1ccc2c(c1)OCO2)c1ccc2c(c1)OCCO2	none
Cc1cc(C)cc(N=Cc2ccc([N+](=O)[O-])s2)c1	TIM10 inh 83, tim10-1 inh 56, tim23-1 inh 55 | tim10-1 confirm 71 | TIM10 conf 86 | tim23-1 conf 74
Clc1ccc(CSc2nncn2-c2ccc3c(c2)OCCO3)cc1	tim10-1 inh 41, tim23-1 inh 52 | tim10-1 confirm 33 | tim23-1 conf 47
O=C(Nc1ccccc1)c1ccccc1N=Cc1ccccc1O	none
CCc1ccccc1NCC(=O)Nc1ccc(Cl)c(C(F)(F)F)c1	TIM10 inh 48, tim10-1 inh 68, tim23-1 inh 52 | tim10-1 confirm 54 | TIM10 conf inactive | tim23-1 conf 57
Nc1ccc(-n2cc(-c3ccccc3)[nH]c2=S)cc1	none
Cc1cccc(NC(=S)N(c2ccccc2)C(C)C)c1C	none
CCOc1cc(NC(=O)c2ccccc2OC)c(OCC)cc1NC(=O)c1ccccc1	none
CN(C)S(=O)(=O)c1cccc(NC(=S)Nc2cc(Cl)cc(Cl)c2)c1	TIM10 inh 60, tim10-1 inh 58, tim23-1 inh 52 | tim10-1 confirm 36 | TIM10 conf inactive | tim23-1 conf 44
Cc1ccc(C(=O)Nc2nnc(COc3ccccc3)s2)cc1	none
